Compound activity from PubChem.
TDP1 cell noCPT: qHTS for Inhibitors of human tyrosyl-DNA phosphodiesterase 1 (TDP1): qHTS in cells in absence of CPT. AID 686978, 2013. 420,000 compounds, 15% hits. Potency, µM (highest dose often 46.2 µM), actives largely listed as inhibitors. DT40 Tdp1-/- hTDP1 cells, no CPT, ATP luminescence, 48 h; further: nearly all actives have a fitted effect of over 55% in size
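Cells were dispensed at 400 per well, compounds added by pin tool, plates incubated ≥48 hr at 37 °C, then CellTiter-Glo added for 30 min at room temperature before luminescence reading. Line: DT40 Tdp1-/- complemented with hTDP1; camptothecin omitted.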
KB-V1 cytotox: qHTS assay for MDR1-selective chemotherapeutics: Primary screen using the drug-selected MDR subline cells KB-V1; KB-V1 MDR cells viability, CellTiter-Glo, 72 h; Potency, µM (doses to about 46.1 µM), usual class: cytotoxic; 400,000 compounds, 3.4% hits; further: nearly all actives have a fitted effect of over 60% in size
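KB-V1 cells (P-gp-expressing MDR subline of KB-3-1) in phenol-red-free DMEM with 10% FBS were exposed to library compounds over a concentration series for 72 h at 37 degrees C. Viability read by CellTiter-Glo luminescence; concentration-effect curves fitted after normalization.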
HT1080 IDH1KD tx: qHTS for induction of synthetic lethality in tumor cells producing 2HG: qHTS for the HT-1080-IDH1KD cell line; HT-1080 IDH1 knockdown viability, ATP luminescence, 48 h; Potency, µM (titrated, usually from 46.1 µM), most hits filed as cytotoxic; 360,000 compounds, 2% hits; AID 686971, 2013
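HT-1080-IDH1KD cells (IDH1 knocked down), 750/well in RPMI with 5% FBS, treated with compound 48 h at 37 degrees C. Viability by CellTiter-Glo luminescence, normalised to DMSO and no-cell wells; concentration-response curves classed.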
HT1080NT lethal: qHTS for induction of synthetic lethality in tumor cells producing 2HG: qHTS for the HT-1080-NT fibrosarcoma cell line | HT-1080-NT fibrosarcoma viability, CellTiter-Glo ATP luminescence, 48 h | Potency, µM (highest dose often 46.1 µM), actives largely listed as cytotoxic | AID 686970, 2013 | 360,000 compounds, 1.6% hits;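 further: NT is the 2HG producing partner of a matched IDH1 knockdown line; nearly all actives have a fitted effect of over 55% in size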
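A 48-hour cytotoxicity screen used HT-1080-NT cells plated 2 hours before compound delivery. ATP-based CellTiter-Glo luminescence measured viability, normalized to DMSO and no-cell controls.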
KB-3-1 cytotox: qHTS assay for MDR1-selective chemotherapeutics: Primary screen using the parental adenocarcinoma cell KB-3-1; KB-3-1 viability, CellTiter-Glo ATP luminescence, 72 h; Potency, µM (series often up to 46.1 µM), hits mostly cytotoxic; 400,000 compounds, 1.4% hits; AID 1347075, 2019; further: nearly all actives have a fitted effect of over 60% in size
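Screening of KB-3-1 cells (DMEM, 10% FBS, phenol-red free) ran from lowest to highest compound concentration; after 72 h at 37 °C viability was read luminescently and curves fitted.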
DT40 TDP1 CPT: qHTS for Inhibitors of human tyrosyl-DNA phosphodiesterase 1 (TDP1): qHTS in cells in presence of CPT. chicken DT40 Tdp1-/-;hTDP1 cells + 20 nM CPT, ATP luminescence, 48 h. Potency, µM (top dose mostly 46.2 µM), most hits filed as inhibitors. 420,000 compounds, 12% hits. AID 686979, 2013; further: nearly all actives have a fitted effect of over 55% in size
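Cell growth measured by CellTiter-Glo luminescence after a minimum 48 h, 37 C compound exposure with 20 nM CPT in Tdp1-knockout DT40 cells stably expressing hTDP1, seeded 400/well; qHTS titration format.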
Hits are given with their value; 0 = inactive; ? = inconclusive; - = no result given. An excerpt weighted towards active compounds, which were near 19% of everything screened. The call rests on the fitted dose curve; in most records, active means well fitted curve in the direction sought with a large enough effect; inconclusive means small, poorly fitted or top-dose-only effect, or another doubt; inactive means no such curve, though single readings can be large; an effect the other way counts as inactive or inconclusive.

SMILES	TDP1 cell noCPT	KB-V1 cytotox	HT1080 IDH1KD tx	HT1080NT lethal	KB-3-1 cytotox	DT40 TDP1 CPT
C/C(=C\[C@@H](N)C(=O)O)CP(=O)(O)O	0	-	-	-	-	0
C=C(C)COc1ccc(-c2n[nH]c(C)c2-c2ccc(Br)cc2)c(O)c1	?	?	10µM	10µM	?	18µM
Nc1ccc(N=Nc2ccccc2)cc1	?	0	0	0	0	0
CCCCNC(=O)c1cc(-c2cccnc2)nc2ccc(S(=O)(=O)NCCCC)cc12	?	0	-	-	0	21µM
O=c1[nH]c(=O)n(-c2ccccc2)c(O)c1/C=C1/C(c2ccccc2)=Nc2ccccc21	2.31µM	2.91µM	2.06µM	4.11µM	3.26µM	2.06µM
O=C(NC(c1cccnc1)C(F)(F)F)c1cnn(-c2nccc(-c3cccs3)n2)c1C1CC1 (stereo unspecified)	21µM	-	-	-	-	?
C[C@H]1COC(=O)[C@@H](Cc2ccc(F)cc2)CC/C=C/C[C@H](CC(=O)N(CCO)Cc2ccccc2)C(=O)N1	16µM	0	0	0	0	16µM
CC(C)[C@]1(O)[C@@H](OC(=O)c2ccc[nH]2)[C@@]2(O)[C@@]3(C)C[C@]4(O)O[C@@]5([C@H](O)[C@@H](C)CC[C@]35O)[C@@]2(O)C41C	?	-	-	-	-	0
O=C(O)C1CC2(Cl)C(Cl)=C(Cl)C1(Cl)C2(Cl)Cl (stereo unspecified)	0	0	0	0	0	0
Cc1cc(C)cc(N2C(=O)NC(=O)/C(=C\c3cccn3-c3ccccc3)C2=O)c1	?	18µM	?	0	?	?
COc1ccc(CCNC(=O)c2ccc3c(c2)N=C(C)c2cc(C)ccc2S3)cc1OC	15µM	0	-	-	0	?
O=C1NC(=S)NC(=O)C1=Cc1ccc2c(c1)CCN2CCCCl	14.6µM	0	0	0	0	?
c1ccc(C[n+]2ccccc2)cc1	16µM	0	0	0	0	?
CC(C)c1ccc(C(O)P(=O)(OCc2ccccc2)c2ccc(N(C)C)cc2)cc1 (stereo unspecified)	26µM	0	0	0	0	?
CN1C(=O)C(=Cc2ccccc2OS(=O)(=O)c2ccccc2)C(=O)N(C)C1=O	?	0	0	0	0	?
Cc1ccc(/C=C2\C(=O)NC(=S)N(c3ccc(F)cc3)C2=O)o1	14.6µM	0	0	0	0	7.31µM
OC(c1ccccc1)(c1ccc(Cl)cc1)C1CN2CCC1CC2 (stereo unspecified)	18µM	?	16µM	?	?	16µM
Cc1[nH]c2ccccc2c1C1=CCNCC1	?	0	0	0	0	?
CCOC(=O)[C@]12Cc3cc(C)ccc3[C@H]1N(Cc1ccccc1)C(=O)c1cc(F)c(F)cc12	15µM	0	?	?	3.3µM	21µM
Cc1c(C)c2ccc(OCC(=O)N3C[C@H]4C[C@@H](C3)c3cccc(=O)n3C4)cc2oc1=O	0	0	0	0	0	0
CCOC(=O)[C@]12Cc3cc(C)ccc3[C@H]1N(Cc1ccccc1)C(=O)c1ccccc12	15µM	?	0	0	?	10µM
Cn1c(O)c(C=NCCN2CCN(C(=O)Nc3ccccc3)CC2)c(=O)n(C)c1=O	0	0	0	0	0	0
COc1ccccc1OC(C)C(=O)N1CCC(Cc2ccccc2)CC1 (stereo unspecified)	?	?	0	0	0	16µM
COC(=O)C1=C(c2ccc(F)cc2OCc2ccccc2)C[C@@H]2CC[C@H]1N2C(=O)NCCN1CCOCC1	?	0	0	0	0	0
